Where “and” joins values, the source holds several entries; their conditions need not be identical. Equal entries are not always repeated. The whole screen tested about 410,000 compounds, of which about 18,000 (4.4%) were called active. Not shown: some 7% with an inconclusive outcome. For the sample, actives were picked, then their nearest neighbours and some compounds at random. Values without a mark were called inactive. Cut-off read from the data, not from the text of the source: active = activity change below about -60%; inconclusive = no clear call, values can overlap the other calls; inactive = above about -39%.
% is set by controls: 0 for no effect and ±100 for the full control effect.

This assay is described as follows: qHTS Assay for inhibitors of the human cytomegalovirus (HCMV). The conditions noted are these: HFF cells, HCMV-luciferase reporter, 72 h; at 57.5 µM; stronger effect = lower value. The text has this:
NCGC Assay Overview: Infection with human cytomegalovirus (HCMV) continues to pose significant threats for pregnant women and immunocompromised hosts. HCMV causes serious morbidity and mortality in transplant recipients, and congenital HCMV is the leading infectious cause of mental retardation and deafness in children. In the 1990s, the annual costs associated with the disease burden of congenital CMV were estimated at around $2 billion. A HCMV vaccine is not available yet and HCMV therapies result in intolerable side effects and emergence of drug resistant viruses. […] Towards this goal we have developed and characterized a luciferase HCMV reporter that was initially used in 96 well plates and then optimized to 1536-well plates for utilization in screening of the MLSMR collection, the NGCG diversity collection and the NCGC Pharmaceutical Collection of approved and investigational drugs.
NCGC Assay Protocol Summary:
This is a cell-based assay for HCMV inhibition in HFFs cells. The screening used 2 compound doses and the HCMV-luciferase at MOI of 1 PFU/cell. Cells were treated and infected with HCMV. At 72 h post infection cell lysates were collected and luciferase activity was determined using the Glomax-Multi + Detection System (Promega, Madison, WI). Data were normalized to the controls for basal activity (buffer only) and known HCMV inhibitors Salinmoycin.
1536-well assay protocol for the assay:
(1) Add 3 ul CMV/HFF cell culture. 1000 cells/well in DMEM nirmal media.
(2) Incubate 16 hr at 37C.
(3) Add 23 nl control compound, 10uM of Salinomycin.
(4) Add 23 nl compounds in DMSO solution.
(5) Add 3 ul CMV suspension. Final 1 puf/ul, Virus stock 2000pfu/ul
(6) Incubate 72 hrs at 37C.
(7) Add 4 ul OneGlo Luc Reagent.
(8) Incubate 5 min at room temperature.
For orientation: Quantitative high-throughput screening tests each substance at several concentrations.
As for `O=C(OCc1cc(=O)n2nc(C3CC3)sc2n1)c1ccccc1Cl`, the activity change, negative = inhibition was -5.87%.
Consider `COc1cccc(NC(=S)NC(=O)c2c(Cl)c(C)nn2C)c1`, for which the activity change, negative = inhibition was 12.6%.
Under `COc1cccc(CNC(=O)C(NS(=O)(=O)c2ccc3nc(C)sc3c2)C(C)C)c1` (stereo not drawn) stands -9.19%; under `O=S(=O)(c1ccc(Br)cc1)c1nnn2c1nc(N1CCOCC1)c1sccc12`, 18.7%; under `CN(c1ccccc1)S(=O)(=O)c1ccc(C(=O)NCc2cccnc2)cc1`, -0.899%.
The same measure for `CCOc1ccc(N(CC)C(=O)C2CCN(S(=O)(=O)c3cccc4nonc34)CC2)cc1`: -9.41%; for `Cn1nccc1/C=N\NC(=O)c1ccc(Cl)cc1`: 45.6%.
With `COc1ccc(CCNC(=O)c2ccc(CS(=O)(=O)c3ccc(Br)cc3)o2)cc1OC`, the activity change, negative = inhibition was -92.4% (active).
Take `Cc1nn(C)cc1/C=C1\CCC/C(=C\c2cn(C)nc2C)C1=O`: the activity change, negative = inhibition was -22.6%.
The same measure for `COc1ccc(/C=C/c2nc(C#N)c(NCc3ccc(F)cc3)o2)cc1OC`: 9.25%.
The same measure for `Cc1cccc(C(C)C)c1NC(=O)C(NS(=O)(=O)c1cccc2nsnc12)c1ccccc1` (stereo not drawn): -12.4%.
The same measure for `CCOC(=O)c1c(NC(=O)C2(C)Cc3ccccc3C(=O)O2)sc2c1CCCC2` (stereo not drawn): -77.4% (active).
On to `Nc1ncc(S(=O)(=O)Nc2ccc(OC(F)(F)F)cc2)cn1`, for which the activity change, negative = inhibition is 4.7%.
The same measure for `COc1ccc(Nc2ncc3c(n2)CCN(C(=O)OC(C)(C)C)C3)cc1`: 12.2%; for `Cc1[nH]n(-c2cccc(Cl)c2)c(=O)c1-c1ccc(Cl)cc1`: -66.9% (active).
Under `Cc1cc(N2CCN(c3ccc(F)cc3)CC2)n2ncnc2n1` stands -22.6%; under `COc1ccc(CCN2C(=O)c3oc4cc(C)cc(C)c4c(=O)c3C2c2ccccc2F)cc1OC` (stereo not drawn), -2.86%; under `CN(C(=O)COC(=O)Cn1cnc2c1c(=O)n(C)c(=O)n2C)C1(C#N)CCCCC1`, 40.8%.
Under `CCOc1cc2[nH]c(=O)n(Cc3ccc(C(=O)NCCN(CC)CC)cc3)c(=O)c2cc1OCC` stands -5.64%.
As for `S=C(NN=Cc1ccccn1)Nc1ccccn1`, the activity change, negative = inhibition is 279%.
The same measure for `CC(=O)N1CCCc2cc(S(=O)(=O)N3CCCC(C(=O)N4CCN(c5cccc(Cl)c5)CC4)C3)ccc21` (stereo not drawn): -72.9% (active) and -95.8% (active); for `Cc1nnc(SCC(=O)N2c3ccccc3C(C)(c3ccc(Cl)cc3)CC2(C)C)s1` (stereo not drawn): -74.1% (active).
Under `Cc1ccc(C(=O)N2CCc3cc(CNC(=O)c4ccc(Br)cc4)ccc32)cc1` stands -17.7%; under `O=C(Nc1cc(-c2nc3ccccc3o2)ccc1Cl)c1cc([N+](=O)[O-])ccc1N1CCOCC1`, 17.1%; under `CCc1ccc2ncc3c(-c4ccc(C)cc4)nn(CC(=O)NCc4ccccc4)c3c2c1`, -6.71%.
The same measure for `Cn1c(CNC(=O)c2ccco2)nnc1SCC(=O)N1CCN(c2ccccc2)CC1`: 9.34%; for `Brc1ccc2c(c1)NC(c1cccnc1)=NC(c1ccccc1)=N2`: 21.9%.
For `CC1=C(c2ccc(F)cc2)S(=O)(=O)N=C1N1CCC(C(=O)NCCc2ccccc2C)CC1`, the activity change, negative = inhibition was -1.97%.
The same measure for `COc1ccc(C)cc1N(C)C(=O)c1c(C)oc2ncnc(N3CCOCC3)c12`: -37.3%.
Under `O=C(NCC1CCCCC1)NCC1CCCCC1` stands -74.2% (active); under `COc1cc(NC(=O)c2cc([N+](=O)[O-])ccc2Br)ccc1NC(=O)c1ccco1`, -60.9% (active).
Turning to `O=C(Nc1ccccc1Cl)N1CCC(CN2CCCCC2)CC1`, the activity change, negative = inhibition is -10.2%.
Under `COc1ccc(Cc2nnnn2CC(=O)O)cc1` stands -17%; under `CCn1cc2nc(SCc3cccc(F)c3)n(CCc3ccccc3)c(=O)c2n1`, -35.3%; under `CC(=O)c1cccc(NC(=O)CSc2nc3c(c(=O)[nH]2)CCC3)c1`, -2.89%.
The same measure for `N#Cc1ccc(C(=O)Nc2nc(-c3cccs3)c(C(=O)C(F)(F)F)s2)cc1`: -96.5% (active).
Under `Nc1ncnc(Nc2cccc(Cl)c2Cl)n1` stands 8.97%.
For `O=C(C[C@H]1C(=O)N(c2ccc(F)c(F)c2)C[C@@H]1Cc1ccccc1)Nc1ccccc1`, the activity change, negative = inhibition is -93.1% (active).
Under `CCOC(=O)c1nnn(CC(=O)NC(=O)Nc2ccccc2F)c1C(=O)OCC` stands 11.6%; under `CCS(=O)(=O)N1CCc2cc(C(=O)NCc3ccc(C)cc3)ccc21`, -3.25%.
Under `Cc1cc(C)cc(OCC(=O)Nc2nc(-c3ccc(F)cc3)ns2)c1` stands 150%.
Under `CC(C)(C)C1CCC(C(=O)Nc2cccnc2)CC1` (stereo not drawn) stands -93.5% (active); under `Cc1ccc(Cl)cc1N1CCN(C(=O)CN2C(=O)COc3ccc(S(=O)(=O)N4CCOCC4)cc32)CC1`, 6.7%.

(Values after PubChem BioAssay AID1259415 (National Center for Advancing Translational Sciences (NCATS), 2018).)
